# Source: PubChem BioAssay (EPA / NIEHS)
# “And” between values parts separate entries of the source, which are not always exact repeats. Identical values can stand only once. Inconclusive results are not listed. The source made the active and inactive calls. The calls were made as follows, unless noted: active = hit-call score of the fitted dose curve at least 0.9, where 1 is the maximum; inconclusive = response in the unintended direction; inactive = score below 0.9.
# How the values were obtained:
# [1] = biological target: Nucleoli Translocation, AR (gene 367) (UniProt P10275); assay: UPITT_HCI_U2OS_AR_TIF2_Nucleoli_Antagonist: University of Pittsburgh U2OS Androgen Receptor-Transcriptional Intermediary Factor 2 (AR-TIF2) Antagonism High Content Imaging Assay for Nucleoli Translocation (AID 2283997)
# Procedure, shortened: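 Antagonism is read as loss of nucleolar AR-RFP signal relative to DHT, imaged in U2OS cells also carrying GFP-TIF2. Compounds screened at 20 uM final, 0.2% DMSO; primary actives retested in triplicate.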
# [2] = biological target: Nucleoli Translocation, AR (gene 367) (UniProt P10275); assay: UPITT_HCI_U2OS_AR_TIF2_Nucleoli_Agonist: University of Pittsburgh U2OS Androgen Receptor-Transcriptional Intermediary Factor 2 (AR-TIF2) Agonism High Content Imaging Assay for Nucleoli Translocation (AID 2283998)
# Procedure, shortened: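 U2OS cells expressing RFP-tagged human AR and GFP-tagged TIF2; red fluorescence in nucleoli quantified by high-content imaging. Primary screen at 20 uM final (0.2% DMSO); concentration-response 0.195–50 uM (0.5% DMSO), fitted upward versus DMSO.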
# [3] = biological target: Ratio of Nucleoli Translocation and Cytoplasm, AR (gene 367) (UniProt P10275); assay: UPITT_HCI_U2OS_AR_TIF2_Nucleoli_Cytoplasm_Ratio_Antagonist: University of Pittsburgh U2OS Androgen Receptor-Transcriptional Intermediary Factor 2 (AR-TIF2) Antagonism High Content Imaging Assay for Ratio of Nucleoli Translocation and Cytoplasm (AID 2283999);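 also: antagonists lower the DHT-driven ratio of nucleolar to cytoplasmic red signal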
# Procedure, shortened: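 Compounds were added to U2OS cells carrying red-fluorescent AR and green-fluorescent TIF2, first at 20 uM, with hits confirmed in triplicate and titrated from 0.195 to 50 uM. Nucleolar versus cytoplasmic AR-RFP fluorescence was then quantified by imaging, with analysis relative to DHT.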
# [4] = biological target: Ratio of Nucleoli Translocation and Cytoplasm, AR (gene 367) (UniProt P10275); assay: UPITT_HCI_U2OS_AR_TIF2_Nucleoli_Cytoplasm_Ratio_Agonist: University of Pittsburgh U2OS Androgen Receptor-Transcriptional Intermediary Factor 2 (AR-TIF2) Agonism High Content Imaging Assay for Ratio of Nucleoli Translocation and Cytoplasm (AID 2284000);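 also: hits raise the red nucleolar to cytoplasm ratio above vehicle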
# Procedure, shortened: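 Compounds tested at 20 uM final in primary screen (0.2% DMSO) and 0.195-50 uM final in dose-response (0.5% DMSO). Imaging of human U2OS cells bearing RFP-AR and GFP-TIF2; endpoint is nucleoli/cytoplasm red signal ratio, positive direction relative to DMSO.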
# [5] = CEETOX_H295R_ESTRADIOL_noMTC: CeeTox H295R High-throughput Steroidogenesis Assay for Estradiol, maximum tolerated concentration (MTC) filtered results only (AID 2283919; active = hit-call score of the fitted dose curve at least 0.9, where 1 is the maximum; inactive = score below 0.9); details: actives raise or lower the signal
# Procedure, shortened: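 Readout: dansyl-derivatized estradiol quantified by LC-MS/MS in medium from H295R cells dosed 48 h (0.1% DMSO) following 48 h forskolin (10 uM) prestimulation. Gain or loss of signal fitted against DMSO; no MTC filtering applied.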
# [6] = CEETOX_H295R_PROG_noMTC: CeeTox H295R High-throughput Steroidogenesis Assay for Progesterone (PROG), maximum tolerated concentration (MTC) filtered results only (AID 2283920; active = hit-call score of the fitted dose curve at least 0.9, where 1 is the maximum; inactive = score below 0.9); details: actives raise or lower the signal
# Procedure, shortened: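 Progesterone secreted into medium was measured by HPLC-MS/MS after MTBE extraction, following 48 h chemical exposure (0.1% DMSO) of forskolin-prestimulated (10 uM, 48 h) H295R adrenal cells. Gain or loss fitted against DMSO; no MTC filtering.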
# [7] = CEETOX_H295R_ESTRONE_noMTC: CeeTox H295R High-throughput Steroidogenesis Assay for Estrone, maximum tolerated concentration (MTC) filtered results only (AID 2283921; active = hit-call score of the fitted dose curve at least 0.9, where 1 is the maximum; inactive = score below 0.9); details: actives raise or lower the signal
# Procedure, shortened: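 Estrone in spent medium, quantified by tandem MS following dansyl chloride derivatization, after 48 h chemical exposure (0.1% DMSO) of forskolin-prestimulated (10 uM, 48 h) H295R cells; concentrations not MTC-filtered, bidirectional fit against DMSO.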
# [8] = CEETOX_H295R_TESTO_noMTC: CeeTox H295R High-throughput Steroidogenesis Assay for Testosterone (TESTO), maximum tolerated concentration (MTC) filtered results only (AID 2283924; active = hit-call score of the fitted dose curve at least 0.9, where 1 is the maximum; inactive = score below 0.9); details: actives raise or lower the signal
# Procedure, shortened: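 Medium testosterone, measured by HPLC-MS/MS after liquid-liquid extraction, was fitted in both directions relative to DMSO without MTC filtering. Adrenal H295R cells received 48 h chemical exposure (0.1% DMSO final) after 48 h forskolin (10 uM) prestimulation; viability by MTT.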
# DIO1 (gene 1733) = assay: CCTE_GLTED_hDIO1: CCTE's human Deiodinase 1 (DIO1) Inhibition Assay, Great Lakes Toxicology and Ecology Division (GLTED) Lab (AID 2283987);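 also: isolated human DIO1 enzyme in a cell-free setup rather than cells; enzyme activity read as free iodide liberated from substrate via Sandell-Kolthoff colorimetry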
# Procedure, shortened: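 Cell-free human DIO1 enzyme incubated 3 h with test chemical; iodide freed from substrate then measured by Sandell-Kolthoff absorbance. Run in triplicate; loss of signal relative to DMSO taken as inhibition.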
# THRB (gene 7068) [9] = biological target: THRB (gene 7068) (UniProt P10828); assay: TOX21_TRB_BLA_Antagonist_Followup_ratio: Tox21 Thyroid Hormone Receptor beta Antagonism Beta-lactamase (BLA) Follow-Up Assay, Ratio (AID 2283958)
# Procedure, shortened: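 Cells were plated and allowed to attach for 5 h, then dosed with compounds in DMSO at 11 concentrations for 18 h at 37C. Beta-lactamase reporter activity was measured via CCF4-AM FRET as the 460:530 nm ratio.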
# [10] = TOX21_TRB_BLA_Antagonist_Followup_viability: Viability Assessment in the Tox21 Thyroid Hormone Receptor beta Antagonism Beta-lactamase (BLA) Follow-Up Assay (AID 2283961)
# Procedure, shortened: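 HEK293T cells with GAL4-human TRβ LBD and UAS-bla reporter, 3,000 cells/well in 2% charcoal-stripped FBS medium; 11-point concentrations in triplicate, 18 h at 37C. Viability from ATP by CellTiter-Glo luminescence, 30 min RT, same plates.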
# THRB (gene 7068) [11] = biological target: THRB (gene 7068) (UniProt P10828); assay: TOX21_TRB_COA_Antagonist_Followup_ratio: Tox21 Thyroid Hormone Receptor beta Antagonism through Coactivator Recruitment Follow-Up Assay, Ratio (AID 2283967)
# Procedure, shortened: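 Coactivator recruitment to the GST-tagged TRb ligand-binding domain (5.0 nM) was read as the 520/495 nm TR-FRET ratio, using 200 nM fluorescein SRC-2 peptide and 2 nM terbium anti-GST. Scaled between DMSO and T3 wells; loss of signal fitted.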
# [12] = biological target: Retinoic acid receptor RXR-alpha (Homo sapiens) (UniProt P19793); assay: TOX21_TR_RXR_BLA_Antagonist_Followup_ratio: Tox21 Thyroid Hormone Receptor beta Retinoid X Receptor alpha (RXRa) Antagonism Beta-lactamase (BLA) Follow-Up Assay, Ratio (AID 2283972)
# Procedure, shortened: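 RXRa-UAS-bla HEK293T cells, 2,500/well in phenol red-free DMEM with 2% charcoal-stripped FBS, 5 h attachment, then compounds (11 concentrations, triplicate) for 16 h at 37C; FRET-B/GCCF4-AM substrate 2 h RT; 460:530 nm ratio, loss of signal vs DMSO.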
# [13] = TOX21_TR_RXR_BLA_Antagonist_Followup_viability: Viability Assessment in the Tox21 Thyroid Hormone Receptor beta Retinoid X Receptor alpha (RXRa) Antagonism Beta-lactamase (BLA) Follow-Up Assay (AID 2283979)
# Procedure, shortened: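 Follow-up compounds (11 concentrations, triplicate) were incubated 16 h at 37C/5% CO2 with HEK293T RXRa-bla cells seeded at 2,500/well in charcoal-stripped-serum medium. ATP content by CellTiter-Glo luminescence gave viability; curves fitted in both directions against DMSO.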
# Chain of Nucleoli Translocation, AR (gene 367) (P10275 whole entry, looked up): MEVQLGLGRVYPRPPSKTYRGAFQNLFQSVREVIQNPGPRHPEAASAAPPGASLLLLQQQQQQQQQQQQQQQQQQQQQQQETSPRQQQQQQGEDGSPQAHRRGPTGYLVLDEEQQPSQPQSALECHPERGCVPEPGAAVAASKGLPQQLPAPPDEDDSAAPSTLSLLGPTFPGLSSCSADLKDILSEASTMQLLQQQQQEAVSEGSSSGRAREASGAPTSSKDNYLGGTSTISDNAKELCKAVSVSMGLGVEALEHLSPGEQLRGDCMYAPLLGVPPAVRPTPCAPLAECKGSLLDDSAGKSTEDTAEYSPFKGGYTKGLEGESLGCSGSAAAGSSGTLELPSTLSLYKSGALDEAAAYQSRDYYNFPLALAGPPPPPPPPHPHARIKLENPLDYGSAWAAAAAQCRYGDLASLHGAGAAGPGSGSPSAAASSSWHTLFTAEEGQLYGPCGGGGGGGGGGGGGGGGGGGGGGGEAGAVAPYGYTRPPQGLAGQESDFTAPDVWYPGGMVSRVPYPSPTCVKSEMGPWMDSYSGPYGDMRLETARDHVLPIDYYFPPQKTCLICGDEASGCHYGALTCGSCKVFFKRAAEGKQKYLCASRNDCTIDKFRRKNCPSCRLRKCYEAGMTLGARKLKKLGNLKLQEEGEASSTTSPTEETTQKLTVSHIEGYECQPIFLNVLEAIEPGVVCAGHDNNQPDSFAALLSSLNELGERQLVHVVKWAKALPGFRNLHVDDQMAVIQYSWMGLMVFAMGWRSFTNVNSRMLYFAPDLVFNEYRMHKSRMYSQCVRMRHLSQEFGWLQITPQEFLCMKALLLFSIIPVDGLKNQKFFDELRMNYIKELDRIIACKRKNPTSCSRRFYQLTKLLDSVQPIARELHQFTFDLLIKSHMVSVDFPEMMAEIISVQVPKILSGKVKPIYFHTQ
# Chain of Ratio of Nucleoli Translocation and Cytoplasm, AR (gene 367) (P10275 whole entry, looked up): as above
# Chain of THRB (gene 7068) (P10828 whole entry, looked up, the tested form may be a part): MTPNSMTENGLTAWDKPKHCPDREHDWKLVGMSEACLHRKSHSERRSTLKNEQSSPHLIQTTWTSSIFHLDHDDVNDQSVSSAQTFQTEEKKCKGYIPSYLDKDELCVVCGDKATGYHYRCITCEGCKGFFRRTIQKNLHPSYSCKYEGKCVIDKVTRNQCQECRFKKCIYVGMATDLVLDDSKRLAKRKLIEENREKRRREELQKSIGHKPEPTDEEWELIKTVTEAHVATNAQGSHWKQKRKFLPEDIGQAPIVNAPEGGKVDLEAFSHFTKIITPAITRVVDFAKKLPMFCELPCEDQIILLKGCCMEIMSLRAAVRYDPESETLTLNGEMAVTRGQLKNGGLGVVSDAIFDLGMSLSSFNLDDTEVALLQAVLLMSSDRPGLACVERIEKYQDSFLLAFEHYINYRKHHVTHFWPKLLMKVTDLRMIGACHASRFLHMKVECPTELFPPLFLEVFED
# Chain of Retinoic acid receptor RXR-alpha (Homo sapiens) (P19793 whole entry, looked up): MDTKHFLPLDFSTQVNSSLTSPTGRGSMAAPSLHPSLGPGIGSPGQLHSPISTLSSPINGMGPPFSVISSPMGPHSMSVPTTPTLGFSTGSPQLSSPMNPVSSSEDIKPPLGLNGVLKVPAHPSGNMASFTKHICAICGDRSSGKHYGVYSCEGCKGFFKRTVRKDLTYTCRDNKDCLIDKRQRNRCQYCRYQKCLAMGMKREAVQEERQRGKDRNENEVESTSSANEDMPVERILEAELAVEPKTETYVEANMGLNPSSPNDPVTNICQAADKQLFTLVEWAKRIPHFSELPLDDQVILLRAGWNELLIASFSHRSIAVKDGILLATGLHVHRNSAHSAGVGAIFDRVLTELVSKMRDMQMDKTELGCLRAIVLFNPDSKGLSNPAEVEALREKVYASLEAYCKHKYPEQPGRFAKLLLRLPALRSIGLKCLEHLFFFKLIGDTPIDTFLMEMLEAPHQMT
smiles,measurement,setting,value
c1ccc2c(c1)-c1ccc3ccc4cccc5cc-2c1c3c45,AC50,[1],15.4 µM (active)
same,outcome,[2],inactive
same,outcome,[3],inactive
same,outcome,[4],inactive
COC(=O)c1cccc(C(=O)OC)c1,outcome,[5],inactive
same,outcome,[6],inactive
same,outcome,[7],inactive
same,outcome,[8],inactive
same,outcome,[1],inactive
same,outcome,[2],inactive
same,outcome,[3],inactive
COC(=O)c1ccc(C(=O)OC)cc1,outcome,[5],inactive
same,outcome,[7],inactive
CCCCCC1C(=O)CCC1CC(=O)OC (configuration not stated),outcome,[6],inactive
CCCCCCOc1ccc(O)cc1,AC50,[1],50 µM (active)
same,AC50,[2],27.7 µM (active)
same,AC50,[3],90 µM (active)
same,AC50,[4],23.9 µM (active)
CC(=O)OC/C=C(C)/C=C/C=C(C)/C=C/C1=C(C)CCCC1(C)C,outcome,[5],inactive
same,AC50,[6],34 µM (active)
same,outcome,[7],inactive
OC[C@H]1O[C@@H](O[C@H]2[C@H](O)[C@@H](O)[C@H](O)O[C@@H]2CO)[C@H](O)[C@@H](O)[C@H]1O,outcome,[1],inactive
same,outcome,[3],inactive
O=C(O)C1=NN(c2ccc(S(=O)(=O)O)cc2)C(=O)C1,AC50,DIO1 (gene 1733),57.6 µM (active)
CC/C(=C(\c1ccccc1)c1ccc(OCCN(C)C)cc1)c1ccccc1,AC50,DIO1 (gene 1733),56.9 µM (active) and 72.6 µM (active)
CC1=CCC(C(C)(C)O)CC1 (configuration not stated),outcome,[4],inactive
CCC(C)(C)C1CCC(=O)CC1,outcome,[1],inactive
same,outcome,[2],inactive
same,outcome,[3],inactive
same,outcome,[4],inactive
COC(=O)C(C)Oc1ccc(Oc2ncc(C(F)(F)F)cc2Cl)cc1 (configuration not stated),AC50,[5],23.5 µM (active)
same,AC50,[6],35.1 µM (active)
same,AC50,[7],27.9 µM (active)
C#C[C@]1(O)CC[C@H]2[C@@H]3CCc4cc(O)ccc4[C@H]3CC[C@@]21C,AC50,THRB (gene 7068) [9],38.3 µM (active)
same,outcome,[10],inactive
same,outcome,THRB (gene 7068) [11],inactive
same,AC50,[12],38.3 µM (active)
same,outcome,[13],inactive
CC(C)(C)c1ccc(S)cc1,AC50,DIO1 (gene 1733),16.3 µM (active)
CC(=O)N(C)C,outcome,[1],inactive
same,outcome,[4],inactive
CCCCCCCCOC(=O)c1ccc(O)cc1,AC50,DIO1 (gene 1733),86.4 µM (active)
